Sampled rows, rich in hits. Any-hit rate of the full collection: about 1.2%.
PLCb3 inh – human PLC-beta3 inhibitors, primary screen, biochemical, fluorescence | Purified PLC-beta3, fluorogenic substrate | inhibition, % at 12.2 µM | 370,000 tested, 0.18% active | AID 720704, 2013; in the data active means inhibition above about 11%;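 further: 0% = median of compound wells on plate and 100% = full blocker control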
GC-A act – GC-A stimulated cGMP production enhancers – HEK293 GC-A cells, cGMP TR-FRET, EC30 ANP, primary screen; 0% at EC30 ANP, 100% saturating ANP; AID 1671463, 2021; activation, % at 10 µM; Atrial natriuretic peptide receptor 1 (Homo sapiens), P16066; 370,000 tested, 0.14% active; in the data active means activation above about 40%
PLC-gamma1 inh – PLC-gamma1 enzyme inhibitors, primary screen, biochemical, fluorescence, purified enzyme; inhibition, % at 12.2 µM; fluorogenic substrate; 370,000 tested, 0.84% active; AID 720700, 2013
NPR2 activator – human GC-B receptor activators, primary screen, HEK293 GC-B cells, cGMP TR-FRET, EC30 CNP. Atrial natriuretic peptide receptor 2 (Homo sapiens), P20594. 0% at EC30 CNP, 100% saturating CNP. activation, % at 10 µM. 370,000 tested, 0.11% active. AID 1920062, 2024;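 active means activation at 10 µM reaching about 35% in either raw or pattern-adjusted values, limit read from the data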
PLCg1 ctr – PLC-gamma1 enzyme inhibitors, counter-screen for PLC-beta3 inhibitor project, biochemical, fluorescence; shares compounds with PLC-gamma1 inh; purified PLC-gamma1, fluorogenic substrate; inhibition, % at 12.3 µM; 3,300 tested, 3.1% active
PLCbeta3 conf – PLC-beta3 inhibitor confirmation, biochemical, fluorescence, purified enzyme; inhibition, % at 12.3 µM; fluorogenic substrate fluorescence; 3,300 tested, 1% active; AID 743261, 2014; shares compounds with PLC-gamma1 inh; in the data active means inhibition above about 11%
The depositor's hits bear a star; . = not tested or not shown. Unless noted, no stated cut-off is given here; in the data, active means inhibition above about 9.5%; inactive means the rest.

SMILES	PLCb3 inh	GC-A act	PLC-gamma1 inh	NPR2 activator	PLCg1 ctr	PLCbeta3 conf
CN(C(=O)c1cccnc1)c1nc(-c2ccccc2)cs1	7	10	9.7*	1	-8	-6
O=C1N/C(=C/c2ccc(Br)cc2)C(O)=C1C=NCc1ccccc1	1	2	-4	2	.	.
Cc1ccc(NC(=O)CCC(=O)N/N=C/c2ccc(O)cc2O)cc1	-13	-2	-4	0	.	.
COc1cc(OC)c(C(=O)Oc2ccc3c(c2)OCO3)cc1OC	4	5	11*	-7	8	3
O=C(c1ccccc1)N1CCN=C1SCc1ccc([N+](=O)[O-])cc1	-3	2	9.6*	1	-3	0
COc1ccc(NS(=O)(=O)c2cccc(C(=O)NNC(=O)COc3ccccc3)c2)cc1	-3	0	9.6*	-3	-8	-260
C[C@H](CO)N1C[C@H](C)[C@@H](CN(C)C(=O)Nc2ccccc2)Oc2c(NS(=O)(=O)c3ccc(F)cc3)cccc2C1=O	11*	-1	5	3	-4	-1
O=C(COC(=O)c1cnccn1)c1ccccc1	12*	1	-1	5	-4	0
O=C(NC1=NCCS1)C12CC3CC(CC(C3)C1)C2	11*	-1	6	-2	-4	-2
C/C(=N\Nc1ccc([N+](=O)[O-])cc1[N+](=O)[O-])C(C)(C)C(C(=O)O)C(=O)O	5	3	11*	6	-3	1
CN1OC[C@@H]2CN(C(=O)C(C)(C)C)[C@H](c3ccc(-c4cc5ccccc5o4)cc3)C[C@@H]21	2	20	4	-2	.	.
Cc1ccc(C(C)C)c(OCC(O)CN2CCOCC2)c1 (stereo not drawn)	4	1	2	2	.	.
Cc1ccc(CNCC(O)(c2ccccc2)c2ccccc2)cc1	1	-63	10*	-16	2	1
Cc1nc2ccc(S(=O)(=O)N3CCCCC3)cc2s1	-3	4	1	4	.	.
c1nc2nc3c(c(N4CCOCC4)n2n1)CCCC3	0	6	-1	2	.	.
COCCn1c(SCC(=O)Nc2ccc(NC(C)=O)cc2)nc2c([nH]c3ccccc32)c1=O	-7	-6	-3	-3	.	.
CC(C)(C)OC(=O)N1CCN(C(=O)c2[nH]cnc2C(=O)NCc2ccccc2)CC1	3	-1	1	-2	.	.
COc1ccc(CN2C(=O)CN=C2Nc2cccc(C)c2C)cc1	6	0	9.8*	4	-4	-1
Cc1ccc(NC(=S)NCc2ccc(Cl)cc2)c(C)c1	-1	-4	11*	-5	-3	-5
O=C(c1ccc(Cl)cc1)N1CCN(c2ccc(F)cc2)CC1	5	4	11*	-1	-4	0
Cc1cccc(CN(C)CCc2ccccn2)c1	0	2	1	-1	.	.
Cn1c(C(O)c2ccc(Cl)cc2)nc(Cl)c1Cl (stereo not drawn)	2	-24	11*	-6	-8	-1
Cc1[nH][nH]c(=O)c1C=NCc1cccnc1	7	-3	11*	-6	1	3
CCOc1ccc2nc(NC(=O)C3CCCN(S(=O)(=O)c4cccc5nonc45)C3)sc2c1 (stereo not drawn)	2	-3	0	-6	.	.
O=C(Nc1nn[nH]n1)C12CC3CC(CC(C3)C1)C2	3	5	10*	3	-4	1
SMILES	PLCb3 inh	GC-A act	PLC-gamma1 inh	NPR2 activator	PLCg1 ctr	PLCbeta3 conf
COc1ccc(NC(=O)CSc2nnc(C)n2C2CC2)cc1S(=O)(=O)N1CCOCC1	-1	4	9.8*	2	-5	-1
CCOC(=O)c1c(C)[nH]c(C)c1S(=O)(=O)N(C)Cc1ccco1	-3	-3	11*	4	0	-5
COc1ccc(C2C(C(=O)NCc3ccccn3)CCC(=O)N2c2cc(OC)c(OC)c(OC)c2)cc1 (stereo not drawn)	-1	1	10*	11	-1	2
COc1cc(/C=N/N(C)S(=O)(=O)c2ccc(C)cc2)cc([N+](=O)[O-])c1O	-6	-2	2	1	.	.
COc1cc(OC)cc(C(=O)NC2CCCN(Cc3ccc(Cl)cc3)C2)c1 (stereo not drawn)	-1	-5	0	-2	.	.
CC(=O)OCCc1c(C)nc2nc[nH]n2c1=O	4	0	2	4	.	.
COC(=O)c1cc(-c2ccc(C)cc2)n[nH]1	4	4	10*	-6	-6	-3
O=[N+]([O-])c1ccccc1N=NNc1ccccc1	1	-7	5	-8	.	.
COc1ccc(-c2nnc(SCC(=O)N/N=C/c3ccccc3C(=O)O)n2-c2ccccc2)cc1	3	-5	14*	3	-1	-2
CCC1CCCCN1C(=O)CSc1nnc(N)s1 (stereo not drawn)	4	2	3	-1	.	.
O=S(=O)(c1ccccc1)c1ccccc1/C=N\O	1	-1	11*	3	-4	-5
C#CNC(=O)C1(CC=C)CCNCC1	12*	3	4	2	-5	-2
CCOC(=O)c1c(CC(C)C)csc1NC(=O)CCl	11*	-27	6	-2	-3	-6
CC1(C)CC(=O)C(C(=S)Nc2ccc(F)cc2)=C(NCCN2CCOCC2)C1	1	-1	1	-4	.	.
COc1ccc([N+](=O)[O-])cc1NC(=O)C(C)OC(=O)c1cccnc1Cl (stereo not drawn)	7	-5	5	-6	.	.
COc1cc(NS(=O)(=O)c2ccc(NC(=O)CN3C(=O)c4ccccc4C3=O)cc2)nc(OC)n1	5	0	12*	0	3	10
O=C(c1ccco1)N1CCN(Cc2cc(=O)c(OCc3ccc([N+](=O)[O-])cc3)co2)CC1	4	3	11*	0	-2	-3
COc1cc([N+](=O)[O-])ccc1NC(=O)C[n+]1ccccc1C	3	0	3	1	.	.
CC(C)n1c(NCc2ccc(Cl)cc2)nc2ccccc21	-8	-2	-1	-3	.	.
Cc1ccc(OCC(=O)NC(=S)Nc2ccc(Br)c(C)n2)cc1	-1	4	-1	-3	.	.
CCc1nnc(NC(=O)CSc2nnc(CNc3ccc(OC)cc3)n2CC)s1	0	3	1	-2	.	.
COCCCNC(=O)C1CCN(c2ncccn2)CC1	-15	2	-13	4	.	.
COC(=O)c1cc2c(=O)c3ccccc3oc2nc1/C=C/N(C)C	-140	3	-116	-7	.	.
CCOc1ccc(CO/N=C/c2c(C)[nH]c(=O)[nH]c2=O)cc1	0	1	13*	-7	-2	-2

Source: PubChem
